Results filed as inconclusive are left out. A number with no mark means an inactive call. The source made the active and inactive calls. Unless noted, the call rests on the fitted dose curve; in most records, active means well fitted curve in the direction sought with a large enough effect in the repeat runs; inconclusive means weak or mixed curves; inactive means no such curve, though single readings can be large; an effect the other way counts as inactive or inconclusive.

Assay [1] addresses Estrogen receptor (Homo sapiens) (UniProt P03372). In words: qHTS assay to identify small molecule antagonists of the estrogen receptor alpha (ER-alpha) signaling pathway (AID 743069; active means well fitted curve in the direction sought with a large enough effect in the signal ratio in the repeat runs, not every such curve was filed as active; the % refers to the signal ratio). The essentials: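 Beta-lactamase FRET fluorescence is read after 2 hr at room temperature with LiveBLAzer B/G substrate. Before that, ER-alpha-bla HEK293 cells sit 4 hr after plating, then receive compound plus 17beta-estradiol and incubate 18 hr at 37C.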

Assay [2] in a line: qHTS assay to identify small molecule antagonists of the estrogen receptor alpha (ER-alpha) signaling pathway - cell viability counter screen (AID 743074; calls by dose curve;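 further: HEK293 cells carrying ER-alpha-UAS-bla reporter stimulated with 17beta-estradiol; nearly all actives have a fitted effect of over 45% in size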).
For assay [3], the target named is Estrogen receptor (Homo sapiens) (UniProt P03372). In words: qHTS assay to identify small molecule agonists of the estrogen receptor alpha (ER-alpha) signaling pathway (AID 743075; calls by dose curve;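 further: HEK293 GripTite cells with ER-alpha and UAS-driven beta-lactamase reporter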).
Sequence of Estrogen receptor (Homo sapiens) (P03372 whole entry, looked up): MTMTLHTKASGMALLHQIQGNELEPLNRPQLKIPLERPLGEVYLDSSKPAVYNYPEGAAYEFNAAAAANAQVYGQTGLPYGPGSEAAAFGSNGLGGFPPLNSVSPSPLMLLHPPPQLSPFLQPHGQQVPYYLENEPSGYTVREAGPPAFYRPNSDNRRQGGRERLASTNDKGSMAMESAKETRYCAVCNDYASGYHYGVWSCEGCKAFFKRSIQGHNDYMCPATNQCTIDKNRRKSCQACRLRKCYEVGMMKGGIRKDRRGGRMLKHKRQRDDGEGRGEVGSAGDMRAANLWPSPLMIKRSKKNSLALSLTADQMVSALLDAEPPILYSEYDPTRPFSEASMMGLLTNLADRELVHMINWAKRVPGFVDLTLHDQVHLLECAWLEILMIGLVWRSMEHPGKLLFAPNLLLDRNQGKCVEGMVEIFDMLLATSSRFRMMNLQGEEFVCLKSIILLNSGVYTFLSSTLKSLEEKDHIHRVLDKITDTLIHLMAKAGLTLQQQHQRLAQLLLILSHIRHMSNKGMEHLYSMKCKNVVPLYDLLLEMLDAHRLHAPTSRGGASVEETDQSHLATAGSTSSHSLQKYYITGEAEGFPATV
Assay [4] has the same target. In words: qHTS assay to identify small molecule agonists of the estrogen receptor alpha (ER-alpha) signaling pathway using the BG1 cell line (AID 743079). Further: nearly all actives have a fitted effect of over 20% in size. Further: potency means the concentration at half of the fitted maximal effect.
Assay [5] is described as follows: qHTS assay to identify small molecule antagonists of the estrogen receptor alpha (ER-alpha) signaling pathway using the BG1 cell line (AID 743080; calls by dose curve;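 further: BG1 cells stimulated with 17beta-estradiol alongside compound; series mostly up to about 70 µM; nearly all actives have a fitted effect of over 25% in size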). The essentials: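 Seeding, 24 h rest, compound transfer from DMSO, 17beta-estradiol addition, 21.5 h incubation, CellTiter-Fluor (30 min, 37 C), then ONE-Glo (30 min, room temperature): this sequence was run on BG1-Luc-4E2 reporter cells.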

Assay [6] is described as follows: qHTS assay to identify small molecule antagonists of the estrogen receptor alpha (ER-alpha) signaling pathway using the BG1 cell line - cell viability counter screen (AID 743081).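 Further: compound given together with 17beta-estradiol as the ER stimulus; series mostly up to about 70 µM; nearly all actives have a fitted effect of over 45% in size.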
Another assay concerns the target Aromatase (Homo sapiens) (UniProt P11511). In words: qHTS assay to identify aromatase inhibitors (AID 743083). Further: series mostly up to about 70 µM; nearly all actives have a fitted effect of over 55% in size.
Assay [7] is described as follows: qHTS assay to identify small molecule antagonists of the thyroid receptor (TR) signaling pathway (AID 743065). Further: series mostly up to about 70 µM; nearly all actives have a fitted effect of over 55% in size. The essentials:
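GH3.TRE-Luc rat pituitary cells (two TREs driving luciferase) were dosed with compound, then stimulated with 1 nM T3 (final) for 23.5 h at 37 C. ONE-Glo luminescence was the read-out, with CellTiter-Fluor fluorescence as the cytotoxicity counter-screen.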

Assay [8] concerns thyroid hormone receptor (rat, GH3 cells). In words: qHTS assay to identify small molecule agonists of the thyroid receptor (TR) signaling pathway (AID 743066; calls by dose curve).
A short description of assay [9]: qHTS assay to identify small molecule antagonists of the thyroid receptor (TR) signaling pathway - cell viability counter screen (AID 743064). Further: nearly all actives have a fitted effect of over 50% in size. The method, boiled down:
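Compounds were tested on GH3.TRE-Luc cells in the presence of T3 at 1 nM final. Following 23.5 h at 37 °C, cell viability was quantified by CellTiter-Fluor.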

Sequence of Aromatase (Homo sapiens) (P11511 whole entry, looked up): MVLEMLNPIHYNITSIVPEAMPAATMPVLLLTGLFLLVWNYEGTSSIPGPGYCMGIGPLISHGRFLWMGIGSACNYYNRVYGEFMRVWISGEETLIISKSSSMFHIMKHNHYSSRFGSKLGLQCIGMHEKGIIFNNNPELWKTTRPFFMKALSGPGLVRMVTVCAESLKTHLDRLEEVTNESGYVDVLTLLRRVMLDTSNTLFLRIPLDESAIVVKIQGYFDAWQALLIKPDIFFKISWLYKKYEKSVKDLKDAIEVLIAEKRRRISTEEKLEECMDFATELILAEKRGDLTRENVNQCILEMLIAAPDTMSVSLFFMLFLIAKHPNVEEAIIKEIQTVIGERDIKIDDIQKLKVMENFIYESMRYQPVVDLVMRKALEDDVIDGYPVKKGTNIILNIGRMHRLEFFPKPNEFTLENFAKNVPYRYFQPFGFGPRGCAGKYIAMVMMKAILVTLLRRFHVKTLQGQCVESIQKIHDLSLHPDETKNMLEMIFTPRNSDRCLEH

Take `CN1CCN(CC(=O)N2c3ccccc3C(=O)Nc3cccnc32)CC1`: the outcome in assay [1], in assay [2], in assay [3] and in assay [6] was inactive. The Potency entry (in assay [4]; in assay [5]; in the assay with Aromatase (Homo sapiens)) was “inactive” in each case.
Take `CC(C)CCCCOC(=O)c1ccccc1C(=O)OCCCCC(C)C`: the Potency result (in assay [7]; with Aromatase (Homo sapiens)) was “inactive” throughout. For the same compound, the result in [8], in [2] and in [6] was inactive.
As to `Cc1ccc(C=O)cc1C`, the Potency result (in [9]; in assay [4]; in [5]; with Aromatase (Homo sapiens)) was “inactive” throughout. Besides, the result in [1], in assay [2], in assay [3] and in assay [6] was inactive.
In the case of `CCCN1C[C@H](CSC)C[C@@H]2c3cccc4[nH]cc(c34)C[C@H]21`, the compound was called inactive in assay [8], in [1], in assay [2], in assay [3] and in assay [6]. The Potency entry with Aromatase (Homo sapiens) was “inactive”.
In the case of `C=C(C)C(=O)OCCNC(C)(C)C`, the Potency entry (in assay [9]; with Aromatase (Homo sapiens)) was “inactive” each time. Moreover, the result in [2] and in [6] was inactive.
In the case of `CCCCCCOC(=O)CC`, the Potency entry (in assay [7]; in assay [4]; in assay [5]; in the assay with Aromatase (Homo sapiens)) was “inactive” each time. Also, the call in [8], in [1], in assay [2], in [3] and in assay [6] was inactive.
For the compound `CC(C)CC(=O)O`, the call in assay [1], in assay [2], in [3] and in assay [6] was inactive. For the same compound, the Potency entry (in assay [4]; in assay [5]; in the assay with Aromatase (Homo sapiens)) was “inactive” in each case.
Turning to `CCCOC(=O)C(C)O` (configuration not stated), the Potency entry in [7], in assay [4] and in assay [5] was “inactive” each time. In addition, the result in assay [8], in assay [1], in [2], in assay [3] and in assay [6] was inactive.
As for `CC(=O)c1ccc2c(c1)Cc1ccccc1-2`, the Potency entry (in assay [7]; with Aromatase (Homo sapiens)) was “inactive” throughout. Moreover, the compound was called inactive in assay [8], in [1], in assay [2] and in assay [6]. Besides, in assay [4], the Potency is 24.4 µM (active).
Turning to `CC(C)=CCOC(=O)c1ccccc1`, the Potency result in assay [7] is “inactive”. The outcome in assay [8], in assay [2] and in assay [6] was inactive.
As for `CCCCNC1CC(C)(C)NC(C)(C)C1`, the compound was called inactive in assay [8], in [1], in assay [2] and in [3]. In addition, the Potency entry (in assay [4]; in [5]; with Aromatase (Homo sapiens)) was “inactive” in each case.
For the compound `CCCCOC(=O)c1ccccc1`, the outcome in [1], in [2], in assay [3] and in assay [6] was inactive. In addition, the Potency in [4] was 34.4 µM (active). Besides, the Potency entry (in assay [5]; with Aromatase (Homo sapiens)) was “inactive” each time.
As to `C[C@@H]1O[C@@H](O[C@@H]2[C@@H](O)[C@H](OCCc3ccc(O)c(O)c3)O[C@H](CO[C@@H]3O[C@H](CO)[C@@H](O)[C@H](O)[C@H]3O)[C@H]2OC(=O)/C=C/c2ccc(O)c(O)c2)[C@H](O)[C@H](O)[C@H]1O`, the Potency entry (in [7]; in the assay with Aromatase (Homo sapiens)) was “inactive” in each case. Also, the compound was classed as inactive in assay [8] and in assay [2].
As for `CNS(=O)(=O)CCc1ccc2[nH]cc(C3CCN(C)CC3)c2c1`, the Potency entry (in [7]; in [4]; in [5]; in the assay with Aromatase (Homo sapiens)) was “inactive” throughout. The result in assay [8], in [1], in [3] and in assay [6] was inactive.
As to `Cc1ccccc1OCC(O)CO` (configuration not stated), the call in assay [8] and in assay [6] was inactive. Further, in the assay with Aromatase (Homo sapiens), the Potency result was “inactive”.
As for `CC1=C(C(=O)O)N2C(=O)[C@@H](NC(=O)[C@H](N)c3ccc(O)cc3)[C@H]2SC1`, the compound was called inactive in assay [2] and in assay [6]. Also, in the assay with Aromatase (Homo sapiens), the Potency result is “inactive”.
With `C=C(C)C(=O)OCCN(CC)CC`, the Potency entry (in assay [7]; with Aromatase (Homo sapiens)) was “inactive” each time. In addition, the compound was classed as inactive in [8], in assay [2] and in assay [6].
For `Nc1ccc([N+](=O)[O-])c(N)c1`, the compound was classed as inactive in assay [8], in assay [1] and in [3]. The Potency entry (in [5]; in the assay with Aromatase (Homo sapiens)) was “inactive” each time.
With `CCCCCCCCCCCCCC`, the compound was classed as inactive in [2] and in assay [6]. Moreover, the Potency entry in the assay with Aromatase (Homo sapiens) is “inactive”.
`ClCCCl`: the compound was classed as inactive in assay [8], in [1], in assay [2], in assay [3] and in [6]. Besides, the Potency result (in assay [4]; in assay [5]; in the assay with Aromatase (Homo sapiens)) was “inactive” each time.
Turning to `COc1ccc(Br)c(C)c1`, the Potency result (in assay [7]; in the assay with Aromatase (Homo sapiens)) was “inactive” in each case. Further, the compound was classed as inactive in [8], in assay [2] and in [6].
`O=C(O)c1ccc(Cl)cc1Cl`: the outcome in assay [8], in [1], in [2], in assay [3] and in assay [6] was inactive. Besides, the Potency entry (in [5]; in the assay with Aromatase (Homo sapiens)) was “inactive” throughout.
In the case of `OCCCCC(O)CO` (configuration not stated), the Potency result (in assay [9]; in the assay with Aromatase (Homo sapiens)) was “inactive” in each case. Besides, the result in assay [2] and in assay [6] was inactive.
For `CC(=O)Nc1ccc(S(=O)(=O)Nc2ccc([N+](=O)[O-])cc2)cc1`, the Potency entry (in assay [7]; in [4]; in assay [5]; with Aromatase (Homo sapiens)) was “inactive” each time. Further, the outcome in assay [8], in assay [1], in assay [2] and in assay [3] was inactive.

For the origin of these results see PubChem BioAssay (Tox21).
